The results in this text go back to PubChem BioAssay AID1259343 (VanderVen Lab, College of Veterinary Medicine, Cornell …, 2017).

Structures are written as SMILES. Hit rate of the full screen: of about 6,200 compounds, about 2,900 (47%) were called active. So high a share suggests a set chosen from earlier hits. The list shows a part of the results. Values without a mark were called inactive. No stated cut-off is given here; in the data, active means inhibition above about 50%; inactive means the rest.

The nature of the assay: Mycobacterium tuberculosis growth inhibition, primary screen (AID 1259343). To be noted: inhibition: at 10 µM, stronger effect = higher value; outcome: 10 uM.
As for `CC1CCC(C(C)C)C(OC(=O)COC(=O)c2ccc([N+](=O)[O-])o2)C1` (stereo not given), the inhibition is 10.8%.

As to `O=C(CCNc1ccc(-c2ccccc2)cc1)N1CCn2cncc2C1`, the inhibition is 92.2% (active).

In the case of `O=C(O)C1Nc2ccc(Br)cc2C2C=CCC12` (stereo not given), the inhibition is 84.2% (active).

`Cc1nc(Cc2nnc(SCC(=O)c3ccc(Cl)s3)o2)cs1`: the inhibition is 9.62%.

Take `CCCCc1ccc(NC(=O)/C=C/c2cnn(C)c2C)cc1`: the inhibition is 93.3% (active).

Consider `O=C(c1cccc(OC(F)F)c1)N1CCN(Cc2ccc(-c3noc(-c4ccco4)n3)cc2)CC1`, for which the inhibition is 91.3% (active).

`Cc1ccc(CC(SCc2ccccc2)C(=O)O)cc1C` (stereo not given): the inhibition was 57.4% (active).

`CC(C)c1cc(=O)[nH]c(-n2nc(-c3cccs3)cc2NC(=O)c2ccc(F)cc2F)n1`: the inhibition is 99.7% (active).

For `Cc1cc(C(=O)N2CCC(N3CCCC(C(=O)N4CCOCC4)C3)CC2)no1` (stereo not given), the inhibition was -0.96%.

On to `Cc1cc(I)ccc1N`, for which the inhibition is 83.3% (active).

Consider `Cc1cc(=O)[nH]c(=S)[nH]1`, for which the inhibition is 0.31%.

As to `COc1ccc(OCc2nc(C#N)c(N3CCCC3)o2)cc1`, the inhibition is -23.3%.

`COCc1ccc(C(=O)NC2C3CC4CC(C3)CC2C4)cc1` (stereo not given): the inhibition is 75.8% (active).

Turning to `NC(=O)CSc1nccc2c(OCc3ccc(F)cc3)cccc12`, the inhibition was 77.4% (active).

In the case of `OC1(C2(O)CC(c3ccccc3)NO2)CCCCC1` (stereo not given), the inhibition was 27.1%.

Regarding `O=C(Nc1ccc(-c2cnc(C3CC3)o2)cc1)C1CCCC1`, the inhibition was -17.9%.

As for `Nc1ncc(Cc2ccc(Br)cc2)s1`, the inhibition was 46.1%.

Consider `Cc1cc2cc(C(=O)N3CCCC(C(=O)Nc4ccc(-c5ccco5)cc4)C3)ccc2o1` (stereo not given), for which the inhibition was -11.5%.

For `CC1Cc2cc(CNC(=O)c3cc(C(C)C)nn3C)ccc2O1` (stereo not given), the inhibition is 3.55%.

On to `OC(c1cccc(F)c1)c1ncc(-c2ccc(C(F)(F)F)cc2)[nH]1` (stereo not given), for which the inhibition is 19%.

Turning to `O=S(=O)(Nc1cc(Cl)ccc1O)c1cc(Br)ccc1Br`, the inhibition was 105% (active).

For `O=S(=O)(Nc1nc2ccccc2s1)c1cccs1`, the inhibition was -38.3%.

As to `Cc1cc(C)n(-c2nc3c(c(=O)n2CC(=O)NC2CCCC2)CCCC3)n1`, the inhibition is 88.4% (active).

For the compound `Cc1cc(N2CCCC2)ccc1NC(=O)CCl`, the inhibition was 1.87%.

For `Cc1csc(CCNC(=O)C2CC2c2ccc(Cl)cc2)n1` (stereo not given), the inhibition is 79.1% (active).

`O=C(NCCc1cccc(C(F)(F)F)c1)c1ccc(CSc2ncn[nH]2)o1`: the inhibition was 36.7%.

As to `CC(C)C(=O)NC(=S)Nc1nc2ccc(Cl)cc2s1`, the inhibition is 13.7%.

Turning to `Cc1nc(C2(NC(=O)c3ccc4c(c3)OCCCO4)CCCCC2)no1`, the inhibition was 5.32%.

Consider `Clc1cnc(NN=Cc2cccs2)c(Cl)c1`, for which the inhibition is -11.6%.

Take `CCNC(=S)NN=Cc1ccco1`: the inhibition was 1.13%.

For `c1ccc(COc2ccc3c(C4CC4)noc3n2)cc1`, the inhibition is 76.3% (active).

For the compound `CCCn1ccnc1SCC(=O)NC(=O)NC12CC3CC(CC(C3)C1)C2`, the inhibition was 32.7%.

On to `O=C(Nc1nc(-c2ccc(Br)cc2)cs1)c1cc(Cl)ccc1[N+](=O)[O-]`, for which the inhibition is 94.8% (active).

As to `O=c1ccc(-c2ccc(F)cc2)nn1Cc1cccc(C(F)(F)F)c1`, the inhibition was 35.1%.

With `CC(NC(=O)C1Cc2cc(Cl)ccc2O1)c1ccc(F)c(F)c1` (stereo not given), the inhibition is 59.3% (active).

As to `Cc1cc(C)n(C(C)CNS(=O)(=O)c2ccc(C)c(C)c2)n1` (stereo not given), the inhibition was -27.8%.

As for `CNC(=O)c1ccc2n1CCN(C(=O)OCc1ccccc1)C2C` (stereo not given), the inhibition was 16.2%.

Take `CCCCC1CCC(C(=O)Nc2noc3ncccc23)CC1` (stereo not given): the inhibition was 99.3% (active).

With `C=CCn1c2ccc(Br)cc2c2nc3ccccc3nc21`, the inhibition is -22.9%.

On to `COc1ccc(CC(=O)Nc2cc(C)nn2-c2nc(C)cc(=O)[nH]2)cc1`, for which the inhibition is 101% (active).

Consider `Cn1c(=O)c([N+](=O)[O-])c(N2CCN(CCOc3ccc(Cl)cc3)CC2)c2ccccc21`, for which the inhibition was 38.3%.

On to `c1csc(-c2nc(SCC3COc4ccccc4O3)n[nH]2)c1` (stereo not given), for which the inhibition is -27.5%.

Consider `Cn1ccc(C(=O)NCCc2ccc(OCc3ccccc3)cc2)cc1=O`, for which the inhibition is 65.2% (active).

Regarding `Cc1noc(-c2cc(Br)cc(Br)c2O)n1`, the inhibition was 101% (active).

On to `COc1cc(COc2ccc(NC(C)=O)cc2)c(OC)cc1Br`, for which the inhibition was 19.7%.

`CN1CCCc2cc(NC(=O)NCCC(=O)NC3CCCC3)ccc21`: the inhibition was 0.23%.

Take `Cn1nnc2c(Nc3ccc(OC(F)F)cc3)ncnc21`: the inhibition is 72% (active).

For `O=c1[nH]c(=S)ccn1-c1nc(-c2ccccc2)sc1-c1ccccc1`, the inhibition was 21.2%.

In the case of `C=CCc1c(C)nc2c(-c3cccc(Cl)c3)c(C)[nH]n2c1=O`, the inhibition was 99.8% (active).

Consider `Cc1ccc(C2CC2C(=O)NS(=O)(=O)c2ccc(F)cc2)s1` (stereo not given), for which the inhibition is -6%.

In the case of `Cc1[nH]ncc1CCCNC(=O)Nc1ccc(Cl)c(Cl)c1`, the inhibition was -9.82%.

For `N#CC(C#N)=NNc1ccccc1`, the inhibition is -41.6%.

With `Cc1cc(C(=O)NCCc2ccccc2)n2nc(-c3ccccc3)cc2n1`, the inhibition is 81.8% (active).

Consider `COc1ccccc1-c1noc(CSc2nnc(-c3ccc4c(c3)OCO4)o2)n1`, for which the inhibition is 99% (active).

As to `O=c1nc(SCc2ccc(C(F)(F)F)cc2)nc2ccccn12`, the inhibition was -29.6%.

Consider `COc1ccc2c(c1)CC(c1nc(Cc3ccc(F)cc3)no1)CO2` (stereo not given), for which the inhibition is 63.1% (active).

For `CCCc1cc(=O)[nH]c(-n2nc(C)cc2NC(=O)Cc2ccccc2)n1`, the inhibition was 99.9% (active).

Consider `CCOC(=O)c1nn(-c2ccc(C(C)C)cc2)c(=O)c2c(N)scc12`, for which the inhibition is 101% (active).

On to `CCOc1ccc(C2C(c3nc4ccccc4s3)=C(O)C(=O)N2c2cc(C)on2)cc1OC` (stereo not given), for which the inhibition was 46.5%.

As to `CCOC(=O)C1(Cc2cccc(Cl)c2)CCCN(C(=O)CCC(F)(F)F)C1` (stereo not given), the inhibition was -43.9%.

Regarding `Cc1cccn2c(NC(C)(C)CC(C)(C)C)c(-c3cccc(OC(=O)c4cccc5ccccc45)c3)nc12`, the inhibition is 9.87%.

Turning to `CC(C)Cc1nnc(C(C)Sc2nc3ncc(Cl)cc3[nH]2)o1` (stereo not given), the inhibition is -8.41%.

With `CCCOC(=O)COc1ccc2c(oc(=O)c3ccccc32)c1C`, the inhibition is 84% (active).

With `O=C(NCC(F)(F)F)c1cc(-c2ccccc2Cl)n[nH]1`, the inhibition was 30.1%.

Take `N#Cc1cnc(NCc2ccc(N3CCOCC3)c(F)c2)c(Cl)c1`: the inhibition was 5.19%.

As a reminder, the inhibition is the relative decrease from the control value, in per cent.
